Only some compounds are listed: those with a hit (about 1.4% of all), similar ones and a draw of the others.
PLAP activator: human PLAP activation. purified PLAP enzyme, luminescent substrate read-out; hits give high values. P05187. activation fold at 20 µM. 1.2% of 96,000 active; in the data active = activation fold above about 2
HePTP inh: inhibitors of human HePTP phosphatase. recombinant HePTP phosphatase activity, OD absorbance. inhibition, % at 20 µM. 0.64% of 110,000 active. AID 521; in the data active = inhibition above about 50%
DUSP1 inh: inhibitors of human MKP-1 phosphatase; P28562; recombinant MKP-1, OMFP hydrolysis fluorescence; inhibition, %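 (compounds tested at a single concentration somewhere between 10 and 100 µM)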; 0.15% of 65,000 active;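 active = inhibition above about 50%, limit read from the data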
Target sequence (P28562 whole entry, looked up): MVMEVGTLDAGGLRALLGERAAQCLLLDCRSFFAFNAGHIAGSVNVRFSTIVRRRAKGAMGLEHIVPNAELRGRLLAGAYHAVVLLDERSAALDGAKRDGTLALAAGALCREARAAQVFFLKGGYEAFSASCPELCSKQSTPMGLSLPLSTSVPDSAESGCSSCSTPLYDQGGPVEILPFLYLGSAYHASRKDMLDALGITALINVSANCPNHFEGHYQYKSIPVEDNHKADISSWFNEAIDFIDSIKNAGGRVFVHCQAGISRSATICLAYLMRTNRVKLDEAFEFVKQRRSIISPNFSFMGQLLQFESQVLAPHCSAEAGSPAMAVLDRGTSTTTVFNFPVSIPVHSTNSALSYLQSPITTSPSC
BAP1 block: blocks human BAP1 ubiquitin-AMC hydrolysis. Q92560. recombinant BAP1, Ub-AMC hydrolysis fluorescence kinetic; hits give low values. calls only at 20 µM. 0.48% of 72,000 active;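 active = activity remaining at or below 50% of control, provided the compound also passes the data quality filters; inactive = the rest, including low values that fail the filters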
Cdc25B inh: inhibitors of human Cdc25B phosphatase. recombinant Cdc25B, OMFP fluorescence Ex485/Em525. inhibition, %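 (compounds tested at 10 µM final in the well)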. 0.1% of 65,000 active; in the data active = inhibition above about 50%
Hits are given with their value; 0 = inactive; - = no result given; ! = repeats disagree.

SMILES	PLAP activator	HePTP inh	DUSP1 inh	BAP1 block	Cdc25B inh
O=C(Nc1cccnc1)c1ccc(Cl)c(S(=O)(=O)N2CCCCCC2)c1	0	0	0	0	0
COC(=O)C1=C(C)NC(C)=C(C(=O)OC)C1c1ccc(OC)c([N+](=O)[O-])c1	-	0	-	-	-
COc1cc(NC(=O)CSCc2cnn(-c3ccccc3)c2-n2cccc2)cc(OC)c1	-	0	0	-	0
CCOc1cc([N+](=O)[O-])cc(/C=C2\SC(=S)N(C)C2=O)c1O	-	66	-	-	-
CCc1ccc(N2CC(C(=O)Nc3ccc(C)c(S(=O)(=O)N4CCOCC4)c3)CC2=O)cc1 (stereo unspecified)	2	-	-	-	-
CC1=C(C#N)C(=O)NC(=O)/C1=C\c1ccc(-c2ccc(Cl)c(Cl)c2)o1	-	67	-	-	-
c1nc(N2CCCCC2)c2[nH]cnc2n1	0	0	0	0	0
CCc1nc2nc(C)cc(Nc3cccc(C(F)(F)F)c3)n2n1	2.4	0	0	0	0
COc1ccccc1NC(=S)NNC(=O)c1c(Cl)c(C)nn1C	0	-	-	-	-
Cc1ccccc1CN(c1ccc(C(=O)N2CCCC2)cc1)S(C)(=O)=O	0	0	0	0	0
COc1ccc(N2CCN(Cc3nc4ccsc4c(=O)[nH]3)CC2)cc1	0	-	-	-	-
CCCCN(CCCNC(=O)c1ccc2nc(N3CCOCC3)sc2c1)Cc1ccccc1	2.2	-	-	-	-
COc1ccc2c(c1)c1ncn(CCc3ccccc3)c(=O)c1n2C	0	-	-	-	-
C=CCNC(=S)NNC(=O)C(CCC(C)C)CC(C)O (stereo unspecified)	2.7	-	-	-	-
Cc1ccc(C23CC4CC(CC(C(=O)Nc5cccc(C(=O)O)c5)(C4)C2)C3)cc1	-	0	-	-	-
Cc1ccc(C)n1-c1cc(C(=O)O)ccc1Cl	-	103	-	-	-
O=C(O)CCCCCN1C(=O)C(=O)/C(=C(/O)c2ccc(Cl)cc2)C1c1ccccc1[N+](=O)[O-] (stereo unspecified)	-	0	-	-	-
Cc1c(/C=C/c2nc3ccccc3c(=O)n2-c2ccc([N+](=O)[O-])cc2)c2ccccc2n1C	-	81	-	-	-
COc1cc(Cl)cc(/C=C2/C(=O)NC(=O)N(c3ccc(C)cc3)C2=O)c1O	-	0	-	-	-
Cc1ccc(S(=O)(=O)NC(CC(C)C)C(=O)Nc2nccs2)cc1 (stereo unspecified)	2.2	-	-	-	-
Cc1ccc([N+](=O)[O-])cc1-c1ccc(/C=C2/C(=O)NN(c3ccc(Cl)cc3)C2=O)o1	-	94	-	-	-
COc1ccc(OC)c(N(CC(=O)Nc2cccnc2)S(=O)(=O)c2ccccc2)c1	2.2	-	-	-	-
Cc1ccc(Cn2ncc3c(N4CCN(Cc5ccc(Cl)cc5)CC4)ncnc32)cc1	0	0	0	-	0
O=C1c2ccccc2-c2ccc(S(=O)(=O)N3CCOCC3)cc21	-	0	-	-	-
O=C(CC12CC3CC(CC(C3)C1)C2)N1CCCC1	0	-	-	-	-
SMILES	PLAP activator	HePTP inh	DUSP1 inh	BAP1 block	Cdc25B inh
COc1cc(CNC2CCCC2)cc(Cl)c1OCc1ccccc1F	2	-	-	-	-
Cc1cc(F)ccc1S(=O)(=O)Nc1ccccc1C(=O)Nc1ncn[nH]1	2.9	0	0	-	0
COc1ccc(N2C(=O)CC(N3CCN(C(c4ccccc4)c4ccc(Cl)cc4)CC3)C2=O)cc1 (stereo unspecified)	-	105	-	-	-
Cc1nn(Cc2c(F)c(F)c(F)c(F)c2F)c(C)c1NC(=O)c1cccc(COc2ccccc2Cl)c1	0	-	-	-	-
Cc1ccc(C)n1-c1ccc(Cl)c(C(=O)O)c1	-	104	-	-	-
CCOC(=O)c1ccc(NC(=O)CN(c2ccccc2OCC)S(=O)(=O)c2ccccc2)cc1	-	104	-	-	-
Nc1ccc(O)c2c1C(=O)c1c(N)ccc(O)c1C2=O	-	0	-	-	-
CCOC(=O)C1=C(c2ccccc2)N=c2s/c(=C\c3cccnc3)c(=O)n2C1c1ccc(OC)c(OC)c1 (stereo unspecified)	-	0	-	-	-
Cc1ccc(-n2[nH]c(=O)c(/C=C3\C=Nc4ccccc43)c2O)cc1	-	94	-	-	-
Cc1cccc(NC(c2ccc(O)cc2)c2ccc3ccc(C)nc3c2O)n1 (stereo unspecified)	2.8	-	-	-	-
c1ccc(-c2n[nH]c(-c3ccccn3)n2)cc1	2.2	-	-	-	-
CCSc1nnc(NS(=O)(=O)c2ccc(Br)cc2)s1	-	-	-	0	-
Fc1ccc(C(c2nnnn2Cc2cccs2)N2CCN(C3CCCCC3)CC2)cc1 (stereo unspecified)	2.1	0	0	0	0
COC(=O)c1c(NC(=O)CCc2ccccc2)sc2c1CCC(C)C2 (stereo unspecified)	-	0	-	-	-
Cc1cccc(OCC(=O)NNC(=O)CSc2ncc(C#N)c(N)n2)c1	2	-	-	-	-
CN1CC(=O)NC1=NC(=O)C12CC3CC(CC(C3)C1)C2	2.6	0	0	0	0
CC(NC(=O)CN(C)Cc1nc2ccccc2c(=O)[nH]1)c1ccccc1 (stereo unspecified)	2.3	-	-	-	-
CCOc1cc(/C=N/n2cnnc2)ccc1OCCOc1ccc(C(C)CC)cc1 (stereo unspecified)	-	0	-	-	-
COc1ccccc1C(=O)Nc1c(C)n(C)n(-c2ccccc2)c1=O	0	0	0	0	0
CC(C)(C)c1cc(C(=O)O)c(CN2CCCCC2)o1	0	0	0	0	79
COc1ccccc1CNC(=O)CSCc1cnn(-c2ccccc2)c1-n1cccc1	2.7	-	-	-	-
O=C(Nc1ccccc1)c1ccc(N2CCN(c3ccccn3)CC2)c(S(=O)(=O)N2CCOCC2)c1	2.1	-	-	-	-
Cc1ccc(NC(=O)CN(C)Cc2nc3ccccc3c(=O)[nH]2)c(Br)c1	2.2	-	-	-	-
CCc1c(C)[nH]c2nc3ccccc3n2c1=O	2.3	-	-	-	-
Cc1ccc(N(CC(=O)N=Nc2c(O)[nH]c3ccccc23)S(=O)(=O)c2ccccc2)cc1	-	0	-	-	-
SMILES	PLAP activator	HePTP inh	DUSP1 inh	BAP1 block	Cdc25B inh
Cc1cc(Br)ccc1NC(=O)CNC(=O)CN(C)Cc1nc2ccccc2c(=O)[nH]1	-	0	0	0	0
CC1=C(C(=O)OC2CCCC2)C(c2ccc3c(c2)OCO3)NC(=O)N1 (stereo unspecified)	-	-	-	0	-
O=C(Nc1cccnc1)c1ccc(CN(c2ccccc2)S(=O)(=O)c2ccccc2)cc1	-	104	-	-	-
FC(F)(F)c1cnc(Oc2ccccc2-c2nnco2)c(Cl)c1	2.3	-	-	-	-
COc1cc(C(=O)O)c(-n2c(C)ccc2C)cc1OC	-	0	-	-	-
Nc1nc(-c2ccccc2)cs1	0	-	-	-	-
O=C1NC(Nc2nccs2)(C(F)(F)F)C(=O)N1CCc1ccccc1 (stereo unspecified)	2	0	0	0	0
S=C(NCCOc1cccc2ccccc12)Nc1cccc2ccccc12	-	0	-	-	-
CC(=O)/C=C1/SCC(=O)N1c1ccccc1	-	0	-	-	-
COc1ccc(-n2c(SCC(=O)NNC(=O)c3ccccc3C)nnc2-c2ccncc2)cc1	2.1	-	-	-	-
COc1ccc(CCN2C(=O)CSC2c2ccc([N+](=O)[O-])cc2)cc1OC (stereo unspecified)	-	104	-	-	-
CCOC(=O)C1(P(=O)(c2ccccc2)c2ccccc2)CC1	-	0	-	-	-
CCCC(=Nc1ccc(OC)cc1)C1=C(O)CC(C)(C)CC1=O	-	0	-	-	-
Cn1c(C(=O)NCCCN2CCOCC2)cc2c(=O)n(C)c3ccccc3c21	0	0	0	0	0
COc1ccc(C(=O)Nc2nc3ccccc3[nH]2)cc1OC	-	0	0	0	0
O=C(c1ccco1)N1CCN(c2cc(=O)n(C3CCCCC3)c(=O)[nH]2)CC1	0	0	0	0	65
N/C(=N\c1nc2c(c(=O)[nH]1)CCCC2)Nc1ccccc1Sc1ccccc1	2	-	-	-	-
C=CCNC(=S)NNC(=O)c1ccc(OCC(C)C)cc1	0	-	-	-	-

From PubChem BioAssay
